Compound activity deposited in PubChem BioAssay by The Scripps Research Institute Molecular Screening Center.
Most compounds without a hit are left out; they make up all but 3.5% or so of the library.
TEAD-YAP block: TEAD-YAP interaction inhibition | hit rate 1.4% among 640,000 | inhibition, % at 9.12 µM | AID 1259422 | HEK-TIYL cells, TEAD-Gal4/YAP UAS-luciferase luminescence; in the data active means inhibition above about 32%;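 further: 0% = median of test compound wells and 100% = reference inhibitor wells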
GPR151 activ: activators of human GPR151; PathHunter beta-arrestin GPR151 cells, luminescence; activation, % at 11.2 µM; hit rate 1% among 650,000; AID 1508602; in the data active means activation above about 4.9%;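 further: 0% = median of compound wells and 100% = cells with positive control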
FBW7 activator: activators of human E3 ligase FBW7 | Q969H0 | AlphaScreen FBW7–phospho-cyclin E peptide binding, activator screen | normalized activity (activation), % at 26.1 µM | hit rate 0.13% among 650,000; in the data active means normalized activity above about 1.9%;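 further: purified mutant Fbw7 with reduced substrate affinity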
MITF inh: human MITF inhibition, primary screen; O75030; AlphaScreen MITF homodimerization, bead proximity signal; inhibition, % at 2.6 µM; hit rate 0.91% among 650,000; in the data active means inhibition above about 50%;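 further: 0% = vehicle wells with protein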
Target sequence (O75030 whole entry, looked up): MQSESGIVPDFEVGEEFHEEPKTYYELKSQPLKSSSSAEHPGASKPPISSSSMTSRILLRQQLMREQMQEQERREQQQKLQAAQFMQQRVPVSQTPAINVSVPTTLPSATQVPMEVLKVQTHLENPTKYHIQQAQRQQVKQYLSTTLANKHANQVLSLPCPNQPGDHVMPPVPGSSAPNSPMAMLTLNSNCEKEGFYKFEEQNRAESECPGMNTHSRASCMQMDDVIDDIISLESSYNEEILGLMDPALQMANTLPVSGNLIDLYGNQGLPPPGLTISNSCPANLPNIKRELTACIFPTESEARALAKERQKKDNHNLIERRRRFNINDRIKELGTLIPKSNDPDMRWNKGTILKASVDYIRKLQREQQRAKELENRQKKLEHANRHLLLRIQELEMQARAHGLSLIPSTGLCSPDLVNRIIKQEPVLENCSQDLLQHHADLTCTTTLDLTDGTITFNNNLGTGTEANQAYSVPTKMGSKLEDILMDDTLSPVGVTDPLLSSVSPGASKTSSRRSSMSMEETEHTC
MITF inh conf: human MITF inhibition, confirmation | shares compounds with MITF inh | AlphaScreen MITF homodimerization, biotin/His-MITF beads | inhibition, % at 2.6 µM | hit rate 16% among 4,700 | AID 1259372;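 active means inhibition above a cutoff derived from the DMSO control wells, cut at about 28% in these data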;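 further: 0% = MITF dimer wells with DMSO only; inhibitors lower the bead chemiluminescence by keeping MITF from dimerizing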
AS interf ctr: AlphaScreen optical interference, counter-screen; hit rate 7.6% among 4,700; inhibition, % at 2.6 µM; LysRS AlphaScreen counterscreen, signal interference, triplicate; shares compounds with MITF inh;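 active means inhibition above a cutoff derived from the DMSO control wells, cut at about 30% in these data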
* = called active by the depositor; / = no result given.

SMILES	TEAD-YAP block	GPR151 activ	FBW7 activator	MITF inh	MITF inh conf	AS interf ctr
Cc1cccc(CC(=O)N2CCN(Cc3nc4ccccc4[nH]3)CC2)c1	7	1	-1	55*	9	19
COc1cc(/C=C\c2ccc(OC)c(O)c2)cc(OC)c1	/	2	/	8	/	/
OCCN1CCN(Cc2cccc(Br)c2)CC1	7	0	0	91*	0	1
O=C(O)C1CC1C(=O)N1CCC2(CC1)OCc1cc(-c3ccco3)ccc1O2 (configuration not stated)	-23	0	-1	-12	/	/
CN1CCN(c2ccc([N+](=O)[O-])cc2C(F)(F)F)CC1	-2	1	0	5	/	/
N#Cc1cc(F)c(N2CCNCC2)cc1Cl	3	0	0	1	/	/
Clc1ccc(CCNCc2ccccn2)c(Cl)c1	-5	-1	0	33	/	/
CC(=O)O[C@H]1C[C@H](O[C@H]2[C@@H](O)C[C@H](O[C@H]3[C@@H](O)C[C@H](O[C@H]4CC[C@@]5(C)C(CCC6C5C[C@@H](O)[C@]5(C)[C@@H](C7=CC(=O)OC7)CC[C@]65O)C4)O[C@@H]3C)O[C@@H]2C)O[C@H](C)[C@H]1O[C@@H]1O[C@H](CO)[C@@H](O)[C@H](O)[C@H]1O (some centres not stated)	100*	2	0	16	/	/
C/C(=C(/C#N)P(=S)(N1CCOCC1)N1CCOCC1)N1CCCC1	2	1	0	32	/	/
Fc1ccc(F)c(CN2CCN(Cc3ccccc3)CC2)c1	-2	4	0	-2	/	/
O=C(Cc1ccccc1)N1CCN(Cc2cccnc2)CC1	1	0	0	69*	-1	-3
CN1CC=C(c2noc(CCC(=O)Nc3ccc(F)c(Cl)c3)n2)CC1	-1	-1	2.1*	39	/	/
CC(C)c1ccc(NC(=O)CCc2nc(C3=CCN(C)CC3)no2)cc1	-3	2	1	32	/	/
CC(C)Sc1ccc(CC(=O)N2CCN(Cc3nc4ccccc4n3C)CC2)cc1	20	-1	-1	55*	12	14
O=C(COc1ccc(Br)cc1)N1CCN(Cc2ccc3c(c2)OCO3)CC1	9	2	0	64*	14	25
COc1cc(CN2CCN(C(=O)COc3ccccc3)CC2)cc(OC)c1OC	-4	0	0	44	/	/
O=c1cccc2n1CC1CC2CN(C(=S)Nc2ccccc2)C1 (configuration not stated)	10	-2	1	4	/	/
COC(=O)C1(C#N)CC2c3ccccc3C1c1ccccc12 (configuration not stated)	3	3	0	-1	/	/
CCOc1ccc(CN2CCN(Cc3ccccc3C)CC2)cc1	4	0	0	64*	9	5
CCC(C)N1CCN(Cc2ccc(Br)cc2)CC1 (configuration not stated)	-8	0	0	71*	6	11
CSc1ccc(CN2CCN(Cc3cccc(Cl)c3)CC2)cc1	2	0	0	67*	19	20
COc1ccc(O)c(CN2CCN(Cc3ccccc3Br)CC2)c1	-12	0	0	50	/	/
CC(=O)c1ccc(N2CCN(Cc3cccc(Cl)c3)CC2)cc1	-2	1	0	33	/	/
O=c1c2ccccc2nc(/C=C/c2ccc([N+](=O)[O-])o2)n1-c1ccccc1	7	-2	0	8	/	/
CN1C(=O)C(=Cc2ccc(-c3cc(C(=O)O)ccc3Cl)o2)C(=O)N(C)C1=O	-4	0	0	2	/	/
SMILES	TEAD-YAP block	GPR151 activ	FBW7 activator	MITF inh	MITF inh conf	AS interf ctr
O=C(CCl)Nc1ccc([N+](=O)[O-])c(C(F)(F)F)c1	23	-1	0	-13	/	/
CCCOc1ccc(C(=O)OCCN2CCCC2)c(O)c1	-3	0	0	-19	/	/
CCC(CC)N1CCN(Cc2ccc(OC)c(OC)c2OC)CC1	10	-1	0	74*	1	4
CCOc1cc(CN2CCN(c3ccccc3)CC2)ccc1OC	1	-1	0	16	/	/
CCOc1ccc(CN2CCN(CCO)CC2)cc1	-3	2	0	42	/	/
C[N+](C)(C)CC(=O)Nc1ccc(Br)cc1C(=O)c1ccccc1	-1	0	0	16	/	/
COc1ccccc1CN1CCN(C(C)C)CC1	-10	1	0	67*	9	9
CCCCC[C@H]1C(=O)O[C@H](C)[C@H](NC(=O)c2cccc(NC=O)c2O)C(=O)O[C@@H](C)[C@@H]1OC(=O)CC(C)C	52*	2	0	-3	/	/
COC1=CC23CCCN2CCc2cc4c(cc2C3C1O)OCO4 (configuration not stated)	-8	-2	0	18	/	/
CN1CCN(c2ccc([N+](=O)[O-])c(N3CCCC3)c2)CC1	15	-1	0	13	/	/
CCc1ccc(CN2CCN(Cc3ccc(F)cc3)CC2)cc1	-6	0	0	57*	0	-4
COC(=O)/C(C#N)=C\C(=CC(C#N)C(=O)OC)/C=C(/C#N)C(=O)OC (configuration not stated)	-5	-1	0	13	/	/
CS(=O)(=O)c1ccc(N2CCNCC2)c([N+](=O)[O-])c1	-1	0	-1	-6	/	/
CCOP(=O)(OCC)SCc1ccccc1	-9	-1	0	53*	2	9
Cc1cccc(OCC(=O)N2CCN(Cc3ccccc3Cl)CC2)c1	5	0	0	66*	11	21
COc1ccc2oc3c(c2c1)NC(=O)CN=C3c1ccc(F)cc1	1	-2	0	20	/	/
CCOc1ccc(CN2CCN(Cc3ccc(F)cc3)CC2)cc1	0	0	0	61*	2	-2
CCC(C)N1CCN(Cc2cc(OC)ccc2OC)CC1 (configuration not stated)	-7	1	0	57*	-2	3
COc1ccc(CN2CCN(CCO)CC2)cc1OC	-1	0	0	14	/	/
COc1ccccc1CN1CCN(C(=O)COc2cccc(C)c2)CC1	4	-1	0	80*	-7	-4
CCOc1ccc(CN2CCN(Cc3cccc(C)c3)CC2)cc1	14	1	0	54*	1	4
O=C(O)COc1ccccc1/C=C1\C(=O)NC(=O)N(c2ccc(O)cc2)C1=O	6	0	0	75*	/	/
CN1CCN(Cc2ccc(C(F)(F)F)cc2)CC1	1	0	0	56*	0	3
CC/C(=C\c1sc2ccc(OC)cc2[n+]1CC)SC (tested in a mixture with another compound)	4	0	0	10	/	/
COc1ccc(OCC(=O)N2CCN(Cc3ccccc3C)CC2)cc1	-6	0	0	54*	6	0
SMILES	TEAD-YAP block	GPR151 activ	FBW7 activator	MITF inh	MITF inh conf	AS interf ctr
CC12CN3CCN(CC(C3)/C1=N/NC(=O)c1ccncc1)C2	-1	0	0	1	/	/
C=CCC1NC2CC(C)C1c1ccccc12 (configuration not stated)	5	0	0	-6	/	/
COC(=O)c1cc2c(C(F)(F)F)cc(OP(=O)(OC)OC)nc2s1	2	1	0	3	/	/
CSc1ccc(CN2CCN(Cc3ccccc3Cl)CC2)cc1	-5	-2	-1	33	/	/
O=C(CCl)Nc1ccc(Cl)cc1C(=O)c1ccccc1	35*	2	0	10	/	/
O=C(COc1ccccc1)N1CCN(Cc2cccc(Cl)c2)CC1	5	-1	0	50	/	/
